Experimental findings from PubChem BioAssay (NCI) are described below.

Among the test systems are SR leukemia; RPMI-8226 leukemia; OVCAR-8 ovarian; OVCAR-5 ovarian; OVCAR-4 ovarian; SK-OV-3 ovarian; IGROV1 ovarian; OVCAR-3 ovarian; HS 578T breast; NCI/ADR-RES ovarian.
Test in all cases: NCI-60 one-dose screen, 48 h (100 = growth as untreated, 0 = no growth, -100 = all killed)
Common to all, as to conditions: 10 µM unless noted

The panel holds about 83,000 compounds, 20% with a hit somewhere; the sample as a whole holds those more often.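 Treatment: one concentration, 48 hours, 96-well format. Scoring: percent growth, with anything below 10 considered active.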 Unmarked numbers belong to inactive results. Activity calls are given as the source filed them.

`COc1ccccc1NS(=O)(=O)c1cccc(C(=O)Nc2ccc(Br)cc2)c1`: the growth in the assay with SR leukemia was 50.4%; in the assay with RPMI-8226 leukemia, 38.4%; in the assay with OVCAR-8 ovarian it was 57.6%; in the assay with OVCAR-5 ovarian it was 68.9%; in the assay on OVCAR-4 ovarian it was 35.3%; in the assay on SK-OV-3 ovarian it was 44.1%. The growth is 46.6% with IGROV1 ovarian, 45.8% in the assay with OVCAR-3 ovarian, 73.8% in the assay on HS 578T breast and 27.6% in the assay on NCI/ADR-RES ovarian.

Turning to `COc1ccc(CC(C)=C(c2ccc(OCCN3CCCCCC3)cc2)c2ccc(OCCN3CCCCCC3)cc2)cc1`, the growth in the assay with SR leukemia was -32.2% (active); in the assay with RPMI-8226 leukemia, -57.9% (active); in the assay on OVCAR-8 ovarian, -78.1% (active); with OVCAR-5 ovarian it was -95.9% (active); in the assay on OVCAR-4 ovarian, -83.9% (active); in the assay on SK-OV-3 ovarian, -90.1% (active). The growth with IGROV1 ovarian is -77.8% (active); in the assay with OVCAR-3 ovarian it was -89.2% (active); in the assay on HS 578T breast, -61% (active); with NCI/ADR-RES ovarian, -90.3% (active).

For `Cn1ccnc1C(=O)/C=C/c1ccc(CC(=O)NC2CCCCC2)cc1`, the growth was 24.8% in the assay with SR leukemia; 20.3% in the assay on RPMI-8226 leukemia; 62.4% in the assay on OVCAR-8 ovarian; 96.8% in the assay on OVCAR-5 ovarian; 58.6% in the assay on OVCAR-4 ovarian; 92.9% in the assay on SK-OV-3 ovarian. The growth with IGROV1 ovarian was 60.4%; in the assay with OVCAR-3 ovarian, 27.6%; with HS 578T breast, 86.1%; in the assay on NCI/ADR-RES ovarian, 75.9%.

On to `OCc1cnccc1NCCCOc1ccccc1`, for which the growth is 99.9% in the assay with SR leukemia; 100% in the assay on RPMI-8226 leukemia; 102% with OVCAR-8 ovarian; 113% in the assay with OVCAR-5 ovarian; 102% in the assay with OVCAR-4 ovarian; 114% in the assay on SK-OV-3 ovarian. The growth is 110% in the assay with IGROV1 ovarian, 107% with OVCAR-3 ovarian, 98.7% in the assay on HS 578T breast and 102% in the assay on NCI/ADR-RES ovarian.

Turning to `O=[N+]([O-])CC(c1ccccc1F)c1c[nH]c2ccccc12` (stereo not given), the growth with SR leukemia is 30.2%; in the assay with RPMI-8226 leukemia it was 76%; in the assay with OVCAR-8 ovarian it was 78%; with OVCAR-5 ovarian it was 96%; with OVCAR-4 ovarian it was 97.3%; in the assay on SK-OV-3 ovarian, 119%. Also, the growth with IGROV1 ovarian is 68.6%; with OVCAR-3 ovarian, 77.9%; in the assay with HS 578T breast, 77.2%; in the assay on NCI/ADR-RES ovarian, 48.2%.

`Cc1cccc(-c2cn3ccnc3c(-c3ccc4ncn(Cc5ccccc5)c4c3)n2)c1`: the growth was 89% in the assay on SR leukemia; 62.5% in the assay with RPMI-8226 leukemia; 88.5% in the assay on OVCAR-8 ovarian; 93.4% with OVCAR-5 ovarian; 80.7% with OVCAR-4 ovarian; 102% in the assay with SK-OV-3 ovarian. Moreover, the growth with IGROV1 ovarian is 90.5%; in the assay on OVCAR-3 ovarian it was 86%; in the assay with HS 578T breast it was 91.5%; with NCI/ADR-RES ovarian it was 87.9%.

`C=C1C(=O)O[C@H]2[C@H]1CC/C(CNC(=O)c1cccc3ccccc13)=C\CC[C@@]1(C)O[C@@H]21`: the growth was 16.5% with SR leukemia; 2.93% (active) in the assay on RPMI-8226 leukemia; 43.5% in the assay with OVCAR-8 ovarian; 68.8% in the assay on OVCAR-5 ovarian; 63.2% in the assay on OVCAR-4 ovarian; 110% in the assay on SK-OV-3 ovarian. Further, the growth in the assay with IGROV1 ovarian was 31.3%; in the assay on OVCAR-3 ovarian it was 24.8%; with HS 578T breast it was 69.9%; in the assay on NCI/ADR-RES ovarian it was 80.9%.

Consider `COc1ccc(NC(=O)c2cc(NCc3cc(O)ccc3O)ccc2O)cc1`, for which the growth in the assay on SR leukemia is 39.3%; with RPMI-8226 leukemia, 49.5%; with OVCAR-8 ovarian, 83.3%; in the assay on OVCAR-5 ovarian, 116%; in the assay on OVCAR-4 ovarian, 91.9%; with SK-OV-3 ovarian, 86%. Besides, the growth was 88.4% in the assay with IGROV1 ovarian, 84.3% with OVCAR-3 ovarian, 90.1% in the assay on HS 578T breast and 101% with NCI/ADR-RES ovarian.

On to `CC(=O)O[C@H]1Cc2c([nH]c3ccccc23)[C@@H](c2ccc(Cl)cc2)N1C(=O)CCNC(C)(C)C`, for which the growth with SR leukemia was 3.79% (active); in the assay with RPMI-8226 leukemia, 44.2%; in the assay on OVCAR-8 ovarian it was 83.4%; in the assay with OVCAR-5 ovarian, 59.6%; in the assay on OVCAR-4 ovarian it was 64.6%; with SK-OV-3 ovarian, 90.5%. The growth is 24.6% in the assay with IGROV1 ovarian, 70.8% with OVCAR-3 ovarian, 62.3% in the assay on HS 578T breast and 91.8% with NCI/ADR-RES ovarian.

For `CC(=O)Nc1ccc(-n2cnc3cc(-c4ccc(OCCN5CCCCC5)cc4)ccc32)cc1`, the growth was -9.89% (active) with SR leukemia; 54% in the assay with RPMI-8226 leukemia; 87.1% with OVCAR-8 ovarian; 104% in the assay with OVCAR-5 ovarian; 82.6% in the assay on OVCAR-4 ovarian; 139% with SK-OV-3 ovarian. Further, the growth with IGROV1 ovarian was 97.4%; in the assay with OVCAR-3 ovarian it was 98.4%; in the assay with HS 578T breast it was 95.3%; with NCI/ADR-RES ovarian, 97.2%.

`O=C(NO)c1ccc(-n2nc(-c3ccccc3)c3ccccc32)cc1`: the growth is 22.8% with SR leukemia; 32.6% with RPMI-8226 leukemia; 32.6% in the assay on OVCAR-8 ovarian; 63.8% with OVCAR-5 ovarian; 19.2% in the assay on OVCAR-4 ovarian; 58.7% in the assay with SK-OV-3 ovarian. In addition, the growth in the assay with IGROV1 ovarian is 44.9%; in the assay with OVCAR-3 ovarian, 1% (active); in the assay on HS 578T breast, 55.5%; in the assay with NCI/ADR-RES ovarian it was 22.7%.

On to `C=C1C(=O)O[C@H]2[C@H]1CC/C(CNC(=O)/C=C/c1cccc(OC)c1)=C\CC[C@@]1(C)O[C@@H]21`, for which the growth with SR leukemia is 8.06% (active); in the assay with RPMI-8226 leukemia, 2.73% (active); with OVCAR-8 ovarian, 3.77% (active); in the assay with OVCAR-5 ovarian it was 39.8%; in the assay on OVCAR-4 ovarian, 19.4%; with SK-OV-3 ovarian, 86%. Moreover, the growth in the assay on IGROV1 ovarian was 20.6%; in the assay with OVCAR-3 ovarian, -62.6% (active); in the assay with HS 578T breast it was 73.1%; with NCI/ADR-RES ovarian it was 82.6%.

Consider `NS(=O)(=O)c1ccc(CCN2C(=O)C3C(C2=O)C2(Cl)C(Cl)=C(Cl)C3(Cl)C2(Cl)Cl)cc1` (stereo not given), for which the growth was 98.1% in the assay on SR leukemia; 53% in the assay on RPMI-8226 leukemia; 107% in the assay with OVCAR-8 ovarian; 98.2% in the assay with OVCAR-5 ovarian; 96.2% in the assay on OVCAR-4 ovarian; 115% in the assay with SK-OV-3 ovarian. The growth in the assay on IGROV1 ovarian is 97.3%; in the assay on OVCAR-3 ovarian it was 108%; in the assay with HS 578T breast, 96.8%; in the assay on NCI/ADR-RES ovarian, 98.7%.

`COc1ccc(/C=C2\COc3ccc(-c4ccccc4)cc3C2=O)c(OC)c1`: the growth in the assay with SR leukemia is 69.1%; in the assay with RPMI-8226 leukemia, 77.4%; in the assay with OVCAR-8 ovarian, 96.4%; in the assay with OVCAR-5 ovarian, 101%; in the assay with OVCAR-4 ovarian it was 64.7%; in the assay with SK-OV-3 ovarian, 107%. The growth with IGROV1 ovarian was 120%; with OVCAR-3 ovarian, 98.3%; in the assay with HS 578T breast it was 125%; in the assay on NCI/ADR-RES ovarian, 72.6%.

For `CCOC(=O)c1cc(C#N)n2ccc3ccccc3c12`, the growth with SR leukemia is 115%; with RPMI-8226 leukemia, 111%; in the assay on OVCAR-8 ovarian, 100%; in the assay on OVCAR-5 ovarian it was 94.2%; in the assay on OVCAR-4 ovarian, 95.3%; in the assay on SK-OV-3 ovarian it was 36.5%. In addition, the growth with IGROV1 ovarian is 99.7%; in the assay with OVCAR-3 ovarian, 102%; in the assay with HS 578T breast it was 112%; in the assay with NCI/ADR-RES ovarian, 102%.

On to `Cc1ccc(-c2[nH][nH]c(=O)c2-c2nc3ccccc3s2)cc1`, for which the growth in the assay with SR leukemia is 97.9%; in the assay on RPMI-8226 leukemia it was 96.9%; in the assay with OVCAR-8 ovarian, 105%; with OVCAR-5 ovarian it was 94.4%; with OVCAR-4 ovarian, 105%; in the assay with SK-OV-3 ovarian, 104%. Further, the growth was 106% in the assay on IGROV1 ovarian, 111% in the assay with OVCAR-3 ovarian, 97.3% in the assay with HS 578T breast and 98% with NCI/ADR-RES ovarian.

On to `Cc1cc2nc3c4ccc(Br)cc4n(CCN(C)C)c3nc2cc1C`, for which the growth was -2.61% (active) in the assay with SR leukemia; -30.4% (active) with RPMI-8226 leukemia; 21.6% in the assay on OVCAR-8 ovarian; 25.1% with OVCAR-5 ovarian; 12.3% in the assay with OVCAR-4 ovarian; 33.8% in the assay with SK-OV-3 ovarian. The growth is 4.76% (active) in the assay on IGROV1 ovarian, 21.1% in the assay on OVCAR-3 ovarian, 53.9% with HS 578T breast and 17% with NCI/ADR-RES ovarian.

Take `CCN(CC)CCn1c(=O)c2cc(OC)c(OC)cc2c2ccc3cc4c(cc3c21)OCO4`: the growth in the assay with SR leukemia was -14.9% (active); in the assay on RPMI-8226 leukemia it was 3.16% (active); with OVCAR-8 ovarian, 53.2%; with OVCAR-5 ovarian, 64.9%; with OVCAR-4 ovarian it was 66.4%; in the assay with SK-OV-3 ovarian, 32.8%. Besides, the growth was 29% in the assay with IGROV1 ovarian, 62.4% in the assay with OVCAR-3 ovarian, 64.3% in the assay on HS 578T breast and 29.9% in the assay with NCI/ADR-RES ovarian.

Take `CCOC(=O)CCN(CC(C)C)C(=S)Nc1ccccc1`: the growth in the assay with SR leukemia was 97.1%; in the assay on RPMI-8226 leukemia it was 115%; in the assay with OVCAR-8 ovarian, 102%; with OVCAR-5 ovarian, 100%; in the assay with OVCAR-4 ovarian, 112%; with SK-OV-3 ovarian, 130%. For the same compound, the growth in the assay with IGROV1 ovarian is 102%; in the assay with OVCAR-3 ovarian it was 124%; with HS 578T breast it was 117%; in the assay on NCI/ADR-RES ovarian, 105%.

Take `CCOc1cccc(-c2nc(N)nc(Nc3ccccc3SSc3ccccc3Nc3nc(N)nc(-c4cccc(OCC)c4)n3)n2)c1`: the growth with SR leukemia is 7.62% (active); in the assay with RPMI-8226 leukemia it was 56.4%; in the assay with OVCAR-8 ovarian, 59.9%; with OVCAR-5 ovarian, 99.7%; in the assay with OVCAR-4 ovarian, 71.7%; in the assay with SK-OV-3 ovarian it was 125%. Besides, the growth was 62.6% in the assay on IGROV1 ovarian, 80.2% in the assay on OVCAR-3 ovarian, 69.2% with HS 578T breast and 19% with NCI/ADR-RES ovarian.

In the case of `C=C(CBr)[C@@H]1CC[C@]2(COC(C)=O)CC[C@]3(C)[C@H](CC[C@@H]4[C@@]5(C)CCCNC(C)(C)[C@@H]5CC[C@]43C)[C@@H]12`, the growth in the assay with SR leukemia is 10%; in the assay on RPMI-8226 leukemia, 7.96% (active); in the assay with OVCAR-8 ovarian it was 40.4%; in the assay on OVCAR-5 ovarian, 87.3%; in the assay on OVCAR-4 ovarian, 50.8%; in the assay with SK-OV-3 ovarian, 72.5%. Also, the growth was 60.1% with IGROV1 ovarian, 33.7% in the assay on OVCAR-3 ovarian, 73.7% in the assay with HS 578T breast and 48.9% with NCI/ADR-RES ovarian.

For `CCOC(=O)c1cc(C(=O)c2cc(OC)cc(OC)c2)n2ccc3ccccc3c12`, the growth is 116% with SR leukemia; 108% in the assay with RPMI-8226 leukemia; 89.9% with OVCAR-8 ovarian; 98% in the assay on OVCAR-5 ovarian; 88.8% in the assay with OVCAR-4 ovarian; 98.2% in the assay with SK-OV-3 ovarian. In addition, the growth in the assay on IGROV1 ovarian was 102%; in the assay with OVCAR-3 ovarian it was 112%; in the assay on HS 578T breast, 82.5%; with NCI/ADR-RES ovarian, 92.8%.
